Data on 40 compounds can be found in PubChem BioAssay (Tox21).

Records with an inconclusive call do not appear. Some structures have more than one record in an assay (separate samples or runs), and their calls can disagree. Activity calls are given as the source filed them. Calls follow the shape of the dose curve; as a rule, active = well fitted cell-killing curve with a large enough effect in the repeat runs; inconclusive = weak or mixed curves, or effect the other way; inactive = no such curve, though single readings can be large or run the other way.
% is scaled to controls: 0 for no effect and ±100 for the full control effect; potency is read from the fitted curve at half-maximal effect.

This test is described as follows: qHTS assay to identify small molecule agonists of the vitamin D receptor (VDR) signaling pathway - cell viability counter screen (AID 743224). Also: nearly all actives have a fitted effect of over 50% in size. The conditions noted are these: VDR-bla HEK293T viability, CellTiter-Glo luminescence, 16 h; series mostly up to 62.6 µM; activity change, negative = cytotoxicity: at the top concentration. The text has this:
U.S. Tox21 Program National Center for Advancing Translational Sciences [NCATS] NIH Chemical Genomics Center [NCGC] U.S. Environmental Protection Agency [EPA] National Institutes of Environmental Health Sciences [NIEHS] National Toxicology Program [NTP] U.S. Food and Drug Administration [FDA] Tox21 Assay Overview: The vitamin D receptor (VDR), a member of nuclear hormone receptor superfamily, plays a critical role in calcium homeostasis and bone metabolism. It is also involved in cell differentiation and growth, and thrombogenicity. […] The cytotoxicity of the Tox21 compound library against the VDR-bla cell line was tested in parallel by measuring the cell viability using CellTiter-Glo assay (Promega, Madison, WI) in the same wells.
Tox21 Assay Protocol Summary: VDR-bla cells were dispensed at 2,000 cells/6 uL/well into black wall/clear-bottom 1536-well plates using a Multidrop Combi (Thermo Fisher Scientific, Waltham, MA) dispenser. After the assay plates were incubated at a 37C and 5% CO2 for 4 h, 23 nL of compounds dissolved in DMSO, positive controls or DMSO only was transferred to the assay plate by a Pintool station (Kalypsys, San Diego, CA). The plates were incubated at 37C and 5% CO2 for 16 h. After 1 uL of LiveBLAzerTM B/G FRET substrate was added using a Bioraptr Flying Reagent Dispenser (FRD) workstation (Beckman Coulter, Indianapolis, IN, USA), the plates were incubated at room temperature for 2 h, and fluorescence intensity was measured by an Envision plate reader (PerkinElmer, Shelton, CT). For cell viability readout that measures cytotoxicity, 3 ul/well of CellTiter-Glo reagent was added into the assay plates using a FRD. After 30 min incubation at room temperature, the luminescence intensity in the plates was measured using a ViewLux (PerkinElmer) plate reader.
For orientation: In qHTS, concentration-response curves come from the screen itself.
`O[C@@H](c1cc(C(F)(F)F)nc2c(C(F)(F)F)cccc12)[C@H]1CCCCN1`: the Potency was 21.1 µM (active).
As for `CCc1cccc(C)c1`, the “activity change, negative = cytotoxicity” value was 5.92% [at 81.1 µM] (inactive).
Still for that read-out and setting: as for `O=C(O)CC(=O)O`, the figure is -1.86% (inactive); as for `NC(=O)c1ccccc1N`, -6.89% [at 81.1 µM] (inactive); as for `Clc1ccc(C(Cn2ccnc2)OCc2ccsc2Cl)c(Cl)c1` (stereo not given), 3.08% (inactive).
As to `c1ccc(Nc2cccc3ccccc23)cc1`, the Potency is 55.7 µM (active) and inactive.
Regarding `C1CC(COCC2CO2)CCC1COCC1CO1` (stereo not given), the “activity change, negative = cytotoxicity” value was 0.497% (inactive).
As for `O=C(Nc1ccc(Cl)cc1)Nc1ccc(Cl)c(C(F)(F)F)c1`, the Potency is 11.9 µM (active).
On the same count and under the same terms, as for `Cc1cccc(C)c1NC(=O)CN1CCN(CCCC(c2ccc(F)cc2)c2ccc(F)cc2)CC1`, the figure is 29.8 µM (active).
On to `COC(=O)[C@]1(C)CCC[C@@]2(C)[C@H]1CC=C1C=C(C(C)C)CC[C@@H]12`, for which the “activity change, negative = cytotoxicity” value is 0.859% (inactive).
The same measure, in the same setting: next, `Cc1cccc(Br)c1`: 8.02% [at 81.1 µM] (inactive); `O=C(NO)c1ccccc1`: -31.2% [at 81.1 µM] (inactive).
On the same count and under the same terms, as for `CC(C)N=C(N)/N=C(\N)Nc1ccc(Cl)cc1`, the figure is -11% (inactive); as for `O=C(O)CCn1c2c(c3ccccc31)C[C@H](NS(=O)(=O)c1ccc(F)cc1)CC2`, 5.91% (inactive).
In the case of `C=CC(=C)CCC=C(C)C`, the Potency is 54.9 µM (active).
Turning to `CCCCN(CCCC)CCC(O)c1cc2c(Cl)cc(Cl)cc2c2cc(C(F)(F)F)ccc12` (stereo not given), the “activity change, negative = cytotoxicity” value was -24.3% (inactive).
As to `CC(=O)OC(OC(C)=O)c1ccc([N+](=O)[O-])o1`, the Potency is 44.4 µM (active).
The same measure, in the same setting: as for `O=C1c2c(O)ccc([N+](=O)[O-])c2C(=O)c2c([N+](=O)[O-])ccc(O)c21`, the figure is 10.9 µM (active).
As to `CC(=O)Oc1ccc(C2(c3ccc(OC(C)=O)cc3)C(=O)Nc3ccccc32)cc1`, the “activity change, negative = cytotoxicity” value is -1.21% (inactive).
For `[O]=[Zr]`, the “activity change, negative = cytotoxicity” value is 8.15% (inactive).
On the same count and under the same terms, next, `COC(=O)CC#N`: 4.8% [at 81.1 µM] (inactive).
As to `Cc1oc(-c2ccccc2)nc1CCOc1ccc(C[C@H](Nc2ccccc2C(=O)c2ccccc2)C(=O)O)cc1`, the Potency was 21.9 µM (active).
`CCN1CCN(c2cc(-c3ccc(F)cc3)c3c(n2)CCCCCC3)CC1`: the “activity change, negative = cytotoxicity” value is 1.72% [at 29.1 µM] (inactive).
In the case of `CNC(=S)NN`, the Potency was 5.49 µM (active).
Take `C[Si](C)(C)Cl`: the “activity change, negative = cytotoxicity” value is -0.219% (inactive).
The same measure, in the same setting: next, `CCCCCCCCCCCC(=O)N(CC)CC`: 0.803% (inactive); `CC1(C)C(=O)N(Br)C(=O)N1Br`: 6.18% (inactive); `C=C(C)C(=O)OCCC[Si](Cl)(Cl)Cl`: 1.79% [at 81.1 µM] (inactive).
The same measure, in the same setting: next, `NCCCCCCNCCCCCCN`: 12.4% (inactive).
Turning to `c1ccc(Sc2ccccc2)cc1`, the Potency is 49 µM (active).
For the compound `CC(COC(=O)c1ccccc1)OC(=O)c1ccccc1` (stereo not given), the “activity change, negative = cytotoxicity” value is 1.69% (inactive).
Same read-out and setting: next, `O=C1NC2CCCCN2C12CCN(CCCN1c3ccccc3CCc3ccc(Cl)cc31)CC2` (stereo not given): -1.44% (inactive).
`CN(Cc1cc(Br)cc(Br)c1N)C1CCCCC1`: the Potency was 26.6 µM (active).
As for `CNC(=O)c1cc(Oc2ccc(NC(=O)Nc3ccc(Cl)c(C(F)(F)F)c3)cc2)ccn1`, the Potency was 23.7 µM (active).
`O=Nc1ccc(NO)cc1`: the “activity change, negative = cytotoxicity” value is -0.177% [at 81.1 µM] (inactive).
Still for that read-out and setting: next, `CCN(CC)CCSC(=O)C(c1ccccc1)c1ccccc1`: 2.45% (inactive); `CC(C)OC(=O)c1cc(C(=O)OC(C)C)cc([N+](=O)[O-])c1`: 13.2% [at 81.1 µM] (inactive); `CCN(CC)CCOC(=O)C1(C2CCCCC2)CCCCC1`: -26.6% (inactive).
`CC(NCCC(c1ccccc1)c1ccccc1)c1ccccc1` (stereo not given): the Potency was 23.7 µM (active).
Same read-out and setting: as for `CC(C)(C)CC(C)(C)c1ccccc1O`, the figure is 19.6 µM (active).
